Here are results for 21 compounds from PubChem BioAssay (NCI).

The panel holds about 79,000 compounds, 15% with a hit somewhere; the sample as a whole holds those more often. Unmarked numbers belong to inactive results. The source made the active and inactive calls. Rule as the data show it: active = growth inhibition above about 70%; inactive = the rest.

Test [1] in a line: NCI Yeast Anticancer Drug Screen. Data for the rad50 strain (AID 155).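 Also: 0% = growth of vehicle-only cultures of the same strain.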 To be noted: S. cerevisiae rad50 strain growth inhibition; at 50.0 µM; active compounds read high. Put shortly: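 Genetically altered yeast (DNA repair pathway); compound treatment; growth inhibition vs vehicle ctrl.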
A short description of test [2]: NCI Yeast Anticancer Drug Screen. Data for the mec2-1 strain (AID 157). Conditions: S. cerevisiae mec2-1 strain, at 50.0 µM, active compounds read high. Put shortly: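 Cells of the genetically defined mec2-1 yeast strain are incubated with test compound. Inhibition of growth is calculated against vehicle-treated controls.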
The nature of test [3]: NCI Yeast Anticancer Drug Screen. Data for the sgs1 mgt1 strain (AID 161).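 Also: 0% = growth of cultures given vehicle only.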 To be noted: S. cerevisiae sgs1 mgt1 strain, at 50.0 µM, active compounds read high. Put shortly:
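Genetically altered yeast, compound exposure, growth inhibition relative to vehicle.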

Test [4] can be described thus: NCI Yeast Anticancer Drug Screen. Data for the cln2 rad14 strain (AID 165).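 Also: 0% = growth equal to vehicle treated cultures.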 Conditions: S. cerevisiae cln2 rad14 strain, at 50.0 µM, active compounds read high. Put shortly: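 The screen exposed genetically defined yeast (cln2 rad14) to test compounds and scored growth inhibition relative to vehicle-treated controls.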
A short description of test [5]: NCI Yeast Anticancer Drug Screen. Data for the bub3 strain (AID 167). Conditions: S. cerevisiae bub3 mutant strain, at 50.0 µM, active compounds read high. Put shortly: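 Yeast carrying a defined mutation is treated with each compound, and growth is compared with that of vehicle-exposed cells to give inhibition.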
Test [6] can be described thus: NCI Yeast Anticancer Drug Screen. Data for the mlh1 rad18 strain (AID 175). To be noted: S. cerevisiae mlh1 rad18 strain growth inhibition; at 50.0 µM; active compounds read high. Put shortly:
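Compound-treated yeast growth, normalised to vehicle controls. Strain bears defined DNA repair mutations.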

Take `C=CC1CC1(Cl)Cl` (stereo unspecified): the growth inhibition in test [1] was -10.9%; in test [2] it was 12.8%; in test [3] it was -4.75%; in test [4], -50.2%; in test [5], 0.5%; in test [6], 11.7%.

Consider `CCOC(=O)Nc1nc2ccccc2n1CN1CCCCC1`, for which the growth inhibition in test [1] is 18.5%; in test [2], 11.1%; in test [3], 23.4%; in test [4], 16.4%; in test [5], 0.2%; in test [6], 27.2%.

As for `CCCC(C)(C)CO`, the growth inhibition is 1.75% in test [1]; 1.35% in test [2]; -1.85% in test [3]; 5.6% in test [4]; 9.3% in test [5]; 5.75% in test [6].

On to `O=C(NC1CCC(CC2CCCCC2)CC1)c1ccccc1` (stereo unspecified), for which the growth inhibition is -14.7% in test [1]; 0.7% in test [2]; -7.65% in test [3]; 21.2% in test [4]; 10.8% in test [5]; 19.2% in test [6].

Turning to `N#Cc1sc2c(c1O)c(=O)n(-c1ccccc1)c(=S)n2-c1ccccc1`, the growth inhibition is -40.9% in test [1]; -36.9% in test [2]; -37.3% in test [3]; -23.1% in test [4]; -54.9% in test [5]; -47.8% in test [6].

In the case of `COC(=O)C1=NOC(COc2ccc([N+](=O)[O-])cc2)C1` (stereo unspecified), the growth inhibition was 9.4% in test [1]; -2.9% in test [2]; 20.4% in test [3]; -8.55% in test [4]; -1.65% in test [5]; 19.1% in test [6].

Take `O=C(c1ccccc1)c1oc2ccc(Br)cc2c1-c1cnn(-c2ccccc2)c1`: the growth inhibition is 29.2% in test [1]; -9.5% in test [2]; 11.9% in test [3]; 15.1% in test [4]; -3.85% in test [5]; 22.1% in test [6].

As for `CCCCCC(=O)N1SC(NC(=O)OC)=Nc2ccccc21`, the growth inhibition was 63.5% in test [1]; 47.5% in test [2]; 64.8% in test [3]; 84.3% (active) in test [4]; 90.6% (active) in test [5]; 83.5% (active) in test [6].

On to `COc1ccc(C(CCl)(CCl)c2ccc(OC)c(C)c2)cc1C`, for which the growth inhibition was -23.3% in test [1]; -74.1% in test [2]; -30.2% in test [3]; -4.05% in test [4]; 5.3% in test [5]; -20.4% in test [6].

Regarding `OC1c2ccccc2CC12Cc1ccccc1C2` (stereo unspecified), the growth inhibition is 36.1% in test [1]; 38.5% in test [2]; 37.3% in test [3]; 23.5% in test [4]; 26.6% in test [5]; 13.8% in test [6].

Take `Cc1cccc(NC(=O)C(C)C)c1`: the growth inhibition was 24.3% in test [1]; 19.4% in test [2]; 11.8% in test [3]; -2.35% in test [4]; -43.9% in test [5]; -33% in test [6].

Consider `COc1cc(C)cc2c1C(=O)C(Br)=CC2=O`, for which the growth inhibition was 91.2% (active) in test [1]; 92.3% (active) in test [2]; 91.9% (active) in test [3]; 91.8% (active) in test [4]; 91.8% (active) in test [5]; 89.8% (active) in test [6].

With `CCCCOC(=O)C(=O)C(CC(C(=O)Cc1ccccc1)c1ccccc1)C(=O)C=C(C)C` (stereo unspecified), the growth inhibition in test [1] was -0.1%; in test [2], -5.3%; in test [3], -0.7%; in test [4], -12.1%; in test [5], 27.2%; in test [6] it was -18.2%.

On to `CCN(CC)c1nc(N(CC)CC)nc(N(CC)CC)n1`, for which the growth inhibition was -1% in test [1]; 14.8% in test [2]; 2.75% in test [3]; -30.6% in test [4]; 13.8% in test [5]; 0.2% in test [6].

On to `CC(=O)OCC1OC(n2cnc3c(N)ncnc32)CC1OC(C)=O` (stereo unspecified), for which the growth inhibition in test [1] is -1.7%; in test [2], -1.75%; in test [3] it was -1.25%; in test [4], -47.5%; in test [5], 15.5%; in test [6], -18.6%.

In the case of `CCN(CC)CCOC(=O)c1ccc(NC(=O)OCCC(C)(C)CCOC(=O)Nc2ccc(C(=O)OCCN(CC)CC)cc2)cc1`, the growth inhibition was 6.85% in test [1]; -18.4% in test [2]; -9.25% in test [3]; -23.6% in test [4]; 8.25% in test [5]; 16.2% in test [6].

Regarding `N=C(N)c1cccc(NC(=O)CCc2ccccc2)c1`, the growth inhibition was -7.3% in test [1]; -14.6% in test [2]; -17.8% in test [3]; -29.1% in test [4]; 0.95% in test [5]; 1.9% in test [6].

For `Oc1ccc(-c2csc(NNC3=NC/C(=C/c4ccc5c(c4)OCO5)S3)n2)cc1O`, the growth inhibition in test [1] was 30.9%; in test [2] it was -16.9%; in test [3], 40.4%; in test [4], -11.4%; in test [5], 21.1%; in test [6] it was 40.8%.

As to `CC(C)C[C@H](NC(=O)[C@H](CCc1ccccc1)NC(=O)c1ccc2ccccc2n1)B(O)O`, the growth inhibition was 60.8% in test [1]; 64.7% in test [2]; 55.5% in test [3]; 73.8% (active) in test [4]; 84.7% (active) in test [5]; 82.5% (active) in test [6].

Regarding `OC(c1ccccc1)(C1CCNCC1)C1CC1` (stereo unspecified), the growth inhibition in test [1] is 9.8%; in test [2], -10.4%; in test [3], -4%; in test [4] it was -20.4%; in test [5] it was -16.6%; in test [6] it was -6.45%.

For `CSc1ccc(NC(=O)Nc2ccccc2C(F)(F)F)cc1`, the growth inhibition in test [1] was 2.05%; in test [2], -3.25%; in test [3], 18.4%; in test [4], -9.85%; in test [5] it was 34.5%; in test [6], 27%.
